# In paper PMC7862700, “An all-to-all approach to the identification of sequence-specific readers for epigenetic DNA modifications on cytosine”:
# Experiments:
# Assay in all cases: DAPPL (digital affinity profiling via proximity ligation, sequencing); 10 mM Tris-HCl pH 7.5, 50 mM NaCl, 1 mM DTT, 4% glycerol, room temperature, 30 min; GST-TFs on glutathione beads, 16-mer random dsDNA library, 0.1% formaldehyde crosslink after washing; high values mean tight binding
# FEV = molecular target: T1, FEV (Homo sapiens, UniProt Q99581 1-238); conditions: protein: recombinant; tags: N-terminal GST; dsDNA, one strand shown
# T1 sequence: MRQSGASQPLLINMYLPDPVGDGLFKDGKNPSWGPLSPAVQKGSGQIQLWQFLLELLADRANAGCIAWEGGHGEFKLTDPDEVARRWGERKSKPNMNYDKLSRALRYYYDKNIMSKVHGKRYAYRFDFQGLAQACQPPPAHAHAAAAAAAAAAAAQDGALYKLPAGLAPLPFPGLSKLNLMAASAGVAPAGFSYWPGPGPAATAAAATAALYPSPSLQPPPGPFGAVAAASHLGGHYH
# How it was run: (§1)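 Binding signal is defined as a hexamer's read frequency for one factor over its frequency for the tag-only sample. To obtain reads, GST-fused human transcription factors were expressed in yeast, captured on glutathione beads, barcoded with DNA and pooled with that sample. Pools met 200 nmole of a 16-mer random double-stranded DNA library in Tris/NaCl/DTT/glycerol buffer for 30 min at room temperature before washing, 0.1% formaldehyde crosslinking, proximity ligation (BsaI/T4 ligase, 1 h, 37 °C), PCR and Illumina NextSeq500 sequencing.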
# ETV5 = ETV5 (Homo sapiens, UniProt P41161 1-510); conditions: protein: recombinant; tags: N-terminal GST; dsDNA, one strand shown
# How it was run: as §1
# HSF1 = HSF1 (Homo sapiens, UniProt Q00613 1-529); conditions: protein: recombinant; tags: N-terminal GST; chain copies: 3; dsDNA, one strand shown
# How it was run: as §1
# SPIC = molecular target: T2, SPIC (Homo sapiens, UniProt Q8N5J4 1-248); conditions: protein: recombinant; tags: N-terminal GST; dsDNA, one strand shown
# T2 sequence: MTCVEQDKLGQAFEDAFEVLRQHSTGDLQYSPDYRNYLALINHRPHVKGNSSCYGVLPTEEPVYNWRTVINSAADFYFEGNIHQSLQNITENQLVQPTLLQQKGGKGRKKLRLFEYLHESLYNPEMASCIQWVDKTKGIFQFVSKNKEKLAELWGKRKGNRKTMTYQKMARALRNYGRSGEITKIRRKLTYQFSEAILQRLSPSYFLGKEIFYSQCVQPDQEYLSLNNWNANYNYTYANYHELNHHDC
# How it was run: as §1
# ELF4 = ELF4 (Homo sapiens, UniProt Q99607 1-663); conditions: protein: recombinant; tags: N-terminal GST; dsDNA, one strand shown
# How it was run: as §1
# ELK4 = molecular target: T3, ELK4 (Homo sapiens, UniProt P28324-2 1-405); conditions: protein: recombinant; tags: N-terminal GST; dsDNA, one strand shown
# T3 sequence: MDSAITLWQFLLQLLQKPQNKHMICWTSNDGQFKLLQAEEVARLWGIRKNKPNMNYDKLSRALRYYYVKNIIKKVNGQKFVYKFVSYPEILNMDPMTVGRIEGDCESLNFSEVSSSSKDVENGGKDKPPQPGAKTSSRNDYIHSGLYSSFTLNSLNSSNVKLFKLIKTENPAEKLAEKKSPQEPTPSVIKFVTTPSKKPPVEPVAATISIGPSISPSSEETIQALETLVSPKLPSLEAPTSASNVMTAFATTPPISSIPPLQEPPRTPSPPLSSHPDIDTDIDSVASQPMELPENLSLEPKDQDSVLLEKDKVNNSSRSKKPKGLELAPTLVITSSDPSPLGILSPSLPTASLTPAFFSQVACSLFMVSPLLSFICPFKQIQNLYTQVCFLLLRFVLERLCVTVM
# How it was run: as §1
# ETV2 = molecular target: T4, ETV2 (Homo sapiens, UniProt O00321 1-342); conditions: protein: recombinant; tags: N-terminal GST; dsDNA, one strand shown
# T4 sequence: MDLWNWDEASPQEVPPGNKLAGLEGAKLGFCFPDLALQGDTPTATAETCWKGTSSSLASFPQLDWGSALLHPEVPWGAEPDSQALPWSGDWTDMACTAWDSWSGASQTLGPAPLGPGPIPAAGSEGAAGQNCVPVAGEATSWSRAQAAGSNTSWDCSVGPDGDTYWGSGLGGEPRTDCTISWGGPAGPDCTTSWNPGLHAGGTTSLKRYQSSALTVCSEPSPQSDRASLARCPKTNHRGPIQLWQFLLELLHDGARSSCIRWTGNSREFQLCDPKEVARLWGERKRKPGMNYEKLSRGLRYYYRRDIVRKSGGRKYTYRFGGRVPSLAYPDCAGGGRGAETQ
# How it was run: as §1
# ELF3 = molecular target: T5, ELF3 (Homo sapiens, UniProt P78545 1-371); conditions: protein: recombinant; tags: N-terminal GST; dsDNA, one strand shown
# T5 sequence: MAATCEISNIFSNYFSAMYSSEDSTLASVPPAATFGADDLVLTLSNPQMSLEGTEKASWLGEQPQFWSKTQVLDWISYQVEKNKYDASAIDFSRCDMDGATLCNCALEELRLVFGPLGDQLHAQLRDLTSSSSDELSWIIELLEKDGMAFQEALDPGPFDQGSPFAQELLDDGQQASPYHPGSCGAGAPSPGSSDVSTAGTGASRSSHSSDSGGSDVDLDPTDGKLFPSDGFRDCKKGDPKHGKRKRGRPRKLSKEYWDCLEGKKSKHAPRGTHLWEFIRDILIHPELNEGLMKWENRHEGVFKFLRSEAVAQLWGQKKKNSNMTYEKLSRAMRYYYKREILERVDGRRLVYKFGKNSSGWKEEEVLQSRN
# How it was run: as §1
# CRX = CRX (Homo sapiens, UniProt O43186 1-299); conditions: protein: recombinant; tags: N-terminal GST; dsDNA, one strand shown
# How it was run: as §1
# ETV1 = ETV1 (Homo sapiens, UniProt P50549 1-477); conditions: protein: recombinant; tags: N-terminal GST; dsDNA, one strand shown
# How it was run: as §1
# ERF = molecular target: T6, ERF (Homo sapiens, UniProt P50548 1-548); conditions: protein: recombinant; tags: N-terminal GST; dsDNA, one strand shown
# T6 sequence: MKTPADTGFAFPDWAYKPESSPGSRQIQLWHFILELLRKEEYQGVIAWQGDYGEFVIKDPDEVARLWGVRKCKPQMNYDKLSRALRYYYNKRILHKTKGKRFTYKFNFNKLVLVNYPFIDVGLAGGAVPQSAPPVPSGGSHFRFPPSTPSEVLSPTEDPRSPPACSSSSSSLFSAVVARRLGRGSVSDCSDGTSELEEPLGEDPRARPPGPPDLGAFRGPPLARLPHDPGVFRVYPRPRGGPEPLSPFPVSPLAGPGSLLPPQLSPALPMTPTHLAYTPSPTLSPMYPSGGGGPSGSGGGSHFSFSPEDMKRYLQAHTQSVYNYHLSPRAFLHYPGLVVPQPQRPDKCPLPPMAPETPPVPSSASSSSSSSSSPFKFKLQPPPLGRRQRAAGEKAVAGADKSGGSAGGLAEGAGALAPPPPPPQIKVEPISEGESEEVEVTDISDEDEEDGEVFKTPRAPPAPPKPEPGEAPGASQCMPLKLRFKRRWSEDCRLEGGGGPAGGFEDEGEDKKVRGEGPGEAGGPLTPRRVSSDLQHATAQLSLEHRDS
# How it was run: as §1
# ETV3L = molecular target: T7, ETV3L (Homo sapiens, UniProt Q6ZN32 1-361); conditions: protein: recombinant; tags: N-terminal GST; dsDNA, one strand shown
# T7 sequence: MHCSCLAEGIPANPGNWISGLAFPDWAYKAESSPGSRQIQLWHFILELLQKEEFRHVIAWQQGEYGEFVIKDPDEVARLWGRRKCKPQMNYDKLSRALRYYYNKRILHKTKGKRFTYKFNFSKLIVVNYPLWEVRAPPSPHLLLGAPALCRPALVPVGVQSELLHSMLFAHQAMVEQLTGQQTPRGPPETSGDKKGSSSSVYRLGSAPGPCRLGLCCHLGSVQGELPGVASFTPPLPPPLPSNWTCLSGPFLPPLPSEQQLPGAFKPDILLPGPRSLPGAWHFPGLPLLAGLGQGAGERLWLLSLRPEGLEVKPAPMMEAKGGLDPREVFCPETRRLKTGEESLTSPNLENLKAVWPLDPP
# How it was run: as §1
# ETS2 = molecular target: T8, ETS2 (Homo sapiens, UniProt P15036 1-469); conditions: protein: recombinant; tags: N-terminal GST; dsDNA, one strand shown
# T8 sequence: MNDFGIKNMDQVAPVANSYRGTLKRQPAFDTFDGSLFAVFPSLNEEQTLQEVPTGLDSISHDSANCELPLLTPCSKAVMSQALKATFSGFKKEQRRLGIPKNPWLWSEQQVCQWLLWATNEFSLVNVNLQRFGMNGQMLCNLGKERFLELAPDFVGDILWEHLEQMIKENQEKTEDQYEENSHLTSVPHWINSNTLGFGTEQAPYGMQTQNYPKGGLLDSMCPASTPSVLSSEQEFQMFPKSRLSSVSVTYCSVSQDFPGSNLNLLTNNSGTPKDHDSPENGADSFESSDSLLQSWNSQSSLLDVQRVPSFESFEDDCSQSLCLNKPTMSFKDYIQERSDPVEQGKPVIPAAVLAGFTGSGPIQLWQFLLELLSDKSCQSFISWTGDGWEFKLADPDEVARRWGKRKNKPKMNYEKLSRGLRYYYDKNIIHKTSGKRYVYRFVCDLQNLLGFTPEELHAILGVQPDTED
# How it was run: as §1
# SPDEF = molecular target: T9, SPDEF (Homo sapiens, UniProt O95238 1-335); conditions: protein: recombinant; tags: N-terminal GST; dsDNA, one strand shown
# T9 sequence: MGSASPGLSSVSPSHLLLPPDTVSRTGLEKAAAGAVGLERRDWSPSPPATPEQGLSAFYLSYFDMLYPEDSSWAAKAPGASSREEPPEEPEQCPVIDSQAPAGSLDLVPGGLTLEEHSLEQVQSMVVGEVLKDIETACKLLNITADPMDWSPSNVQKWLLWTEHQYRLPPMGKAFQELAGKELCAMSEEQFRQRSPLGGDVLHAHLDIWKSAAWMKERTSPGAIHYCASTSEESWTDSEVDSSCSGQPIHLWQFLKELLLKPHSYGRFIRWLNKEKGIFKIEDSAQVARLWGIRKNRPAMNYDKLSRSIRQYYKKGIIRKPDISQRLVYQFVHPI
# How it was run: as §1
# ETV7 = molecular target: T10, ETV7 (Homo sapiens, UniProt Q9Y603 1-341); conditions: protein: recombinant; tags: N-terminal GST; dsDNA, one strand shown
# T10 sequence: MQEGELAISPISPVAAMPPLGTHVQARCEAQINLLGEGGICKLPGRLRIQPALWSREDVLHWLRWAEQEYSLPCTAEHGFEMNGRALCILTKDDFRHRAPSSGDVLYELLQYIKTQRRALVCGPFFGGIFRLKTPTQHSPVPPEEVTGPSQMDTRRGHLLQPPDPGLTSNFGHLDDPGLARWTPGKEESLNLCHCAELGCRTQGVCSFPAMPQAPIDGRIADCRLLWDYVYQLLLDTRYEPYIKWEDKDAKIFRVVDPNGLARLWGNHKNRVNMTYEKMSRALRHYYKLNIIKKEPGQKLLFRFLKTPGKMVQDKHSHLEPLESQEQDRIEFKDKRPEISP
# How it was run: as §1
# ELF5 = molecular target: T11, ELF5 (Homo sapiens, UniProt Q9UKW6-2 1-255); conditions: protein: recombinant; tags: N-terminal GST; dsDNA, one strand shown
# T11 sequence: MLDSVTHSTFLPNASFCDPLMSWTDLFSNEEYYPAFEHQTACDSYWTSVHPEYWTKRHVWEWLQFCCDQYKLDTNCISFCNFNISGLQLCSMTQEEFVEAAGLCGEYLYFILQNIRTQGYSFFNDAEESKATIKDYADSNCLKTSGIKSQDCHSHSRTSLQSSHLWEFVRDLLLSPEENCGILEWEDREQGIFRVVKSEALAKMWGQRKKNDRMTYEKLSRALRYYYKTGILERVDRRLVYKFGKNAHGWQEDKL
# How it was run: as §1
# ETV3 = molecular target: T12, ETV3 (Homo sapiens, UniProt P41162-2 1-143); conditions: protein: recombinant; tags: N-terminal GST; dsDNA, one strand shown
# T12 sequence: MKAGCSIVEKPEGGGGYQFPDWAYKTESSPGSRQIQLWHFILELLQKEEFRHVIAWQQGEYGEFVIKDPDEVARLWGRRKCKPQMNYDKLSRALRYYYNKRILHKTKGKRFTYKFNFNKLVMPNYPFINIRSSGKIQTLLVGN
# How it was run: as §1
# ETV6 = ETV6 (Homo sapiens, UniProt P41212 1-452); conditions: protein: recombinant; tags: N-terminal GST; dsDNA, one strand shown
# How it was run: as §1
# Sequence of CRX (O43186 whole entry): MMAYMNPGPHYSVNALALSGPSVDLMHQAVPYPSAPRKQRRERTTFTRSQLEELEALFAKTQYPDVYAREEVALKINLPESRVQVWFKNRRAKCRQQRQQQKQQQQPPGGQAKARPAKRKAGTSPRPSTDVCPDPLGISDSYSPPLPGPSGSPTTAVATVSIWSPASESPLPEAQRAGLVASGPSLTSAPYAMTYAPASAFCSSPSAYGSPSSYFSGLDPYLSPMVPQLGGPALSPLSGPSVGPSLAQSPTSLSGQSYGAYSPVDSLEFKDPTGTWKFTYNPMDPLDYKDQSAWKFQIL
# Sequence of HSF1 (Q00613 whole entry): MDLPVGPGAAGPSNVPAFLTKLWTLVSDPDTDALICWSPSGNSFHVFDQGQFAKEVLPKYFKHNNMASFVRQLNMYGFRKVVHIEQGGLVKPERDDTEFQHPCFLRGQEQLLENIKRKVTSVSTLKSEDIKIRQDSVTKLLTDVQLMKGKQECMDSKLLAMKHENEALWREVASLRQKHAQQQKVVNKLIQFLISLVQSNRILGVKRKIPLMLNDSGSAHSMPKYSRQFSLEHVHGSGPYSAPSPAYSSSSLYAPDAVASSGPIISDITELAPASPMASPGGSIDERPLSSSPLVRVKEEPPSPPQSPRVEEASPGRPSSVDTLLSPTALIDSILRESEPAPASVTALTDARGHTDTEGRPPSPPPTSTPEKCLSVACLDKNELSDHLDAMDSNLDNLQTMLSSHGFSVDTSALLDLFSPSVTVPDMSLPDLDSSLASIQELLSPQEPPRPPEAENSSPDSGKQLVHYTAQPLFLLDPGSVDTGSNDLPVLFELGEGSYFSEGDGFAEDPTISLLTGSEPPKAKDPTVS
# Sequence of ETV5 (P41161 whole entry): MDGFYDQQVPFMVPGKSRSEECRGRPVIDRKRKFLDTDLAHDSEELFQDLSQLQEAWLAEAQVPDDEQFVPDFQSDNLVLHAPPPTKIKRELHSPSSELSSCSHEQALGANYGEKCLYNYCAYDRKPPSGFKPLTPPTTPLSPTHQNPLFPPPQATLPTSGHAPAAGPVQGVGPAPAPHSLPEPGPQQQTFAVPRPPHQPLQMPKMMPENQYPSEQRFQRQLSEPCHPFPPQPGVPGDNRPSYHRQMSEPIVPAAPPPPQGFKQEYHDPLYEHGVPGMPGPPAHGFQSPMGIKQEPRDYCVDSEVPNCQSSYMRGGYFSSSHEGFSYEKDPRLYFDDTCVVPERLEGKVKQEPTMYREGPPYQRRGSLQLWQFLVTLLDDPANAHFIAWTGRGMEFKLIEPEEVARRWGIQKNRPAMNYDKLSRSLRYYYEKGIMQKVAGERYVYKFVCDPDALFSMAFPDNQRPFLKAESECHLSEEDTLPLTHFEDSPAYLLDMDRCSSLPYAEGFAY
# Sequence of ELF4 (Q99607 whole entry): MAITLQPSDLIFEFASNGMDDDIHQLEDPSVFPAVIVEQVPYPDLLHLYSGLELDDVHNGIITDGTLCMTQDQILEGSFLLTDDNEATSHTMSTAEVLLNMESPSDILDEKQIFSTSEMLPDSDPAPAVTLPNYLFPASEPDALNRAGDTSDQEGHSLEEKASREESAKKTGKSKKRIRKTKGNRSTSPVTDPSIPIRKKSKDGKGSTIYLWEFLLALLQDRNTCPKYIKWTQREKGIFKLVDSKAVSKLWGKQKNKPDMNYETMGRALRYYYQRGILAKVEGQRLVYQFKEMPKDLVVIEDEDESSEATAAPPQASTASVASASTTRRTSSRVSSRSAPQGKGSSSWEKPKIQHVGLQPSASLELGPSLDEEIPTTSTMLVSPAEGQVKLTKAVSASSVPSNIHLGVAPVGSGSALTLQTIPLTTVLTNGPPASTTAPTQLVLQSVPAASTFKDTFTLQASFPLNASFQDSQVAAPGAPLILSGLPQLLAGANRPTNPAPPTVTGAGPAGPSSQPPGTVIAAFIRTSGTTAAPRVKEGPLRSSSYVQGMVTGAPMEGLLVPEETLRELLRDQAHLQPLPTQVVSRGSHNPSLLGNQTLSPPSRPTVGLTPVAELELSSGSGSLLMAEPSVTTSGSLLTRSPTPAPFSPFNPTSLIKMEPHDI
# Sequence of ETV1 (P50549 whole entry): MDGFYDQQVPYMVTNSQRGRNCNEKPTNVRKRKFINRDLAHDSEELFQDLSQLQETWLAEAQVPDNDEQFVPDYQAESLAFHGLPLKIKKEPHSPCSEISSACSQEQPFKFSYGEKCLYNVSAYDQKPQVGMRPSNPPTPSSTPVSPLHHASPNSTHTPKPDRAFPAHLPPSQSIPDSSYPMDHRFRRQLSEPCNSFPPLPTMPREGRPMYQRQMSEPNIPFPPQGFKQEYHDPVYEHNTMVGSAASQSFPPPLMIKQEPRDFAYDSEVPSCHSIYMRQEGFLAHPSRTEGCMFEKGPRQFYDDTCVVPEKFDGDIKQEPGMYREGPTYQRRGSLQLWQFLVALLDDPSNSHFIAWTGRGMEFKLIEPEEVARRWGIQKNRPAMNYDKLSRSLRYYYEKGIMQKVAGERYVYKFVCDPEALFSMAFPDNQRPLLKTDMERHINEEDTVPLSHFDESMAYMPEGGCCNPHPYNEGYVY
# Sequence of ETV6 (P41212 whole entry): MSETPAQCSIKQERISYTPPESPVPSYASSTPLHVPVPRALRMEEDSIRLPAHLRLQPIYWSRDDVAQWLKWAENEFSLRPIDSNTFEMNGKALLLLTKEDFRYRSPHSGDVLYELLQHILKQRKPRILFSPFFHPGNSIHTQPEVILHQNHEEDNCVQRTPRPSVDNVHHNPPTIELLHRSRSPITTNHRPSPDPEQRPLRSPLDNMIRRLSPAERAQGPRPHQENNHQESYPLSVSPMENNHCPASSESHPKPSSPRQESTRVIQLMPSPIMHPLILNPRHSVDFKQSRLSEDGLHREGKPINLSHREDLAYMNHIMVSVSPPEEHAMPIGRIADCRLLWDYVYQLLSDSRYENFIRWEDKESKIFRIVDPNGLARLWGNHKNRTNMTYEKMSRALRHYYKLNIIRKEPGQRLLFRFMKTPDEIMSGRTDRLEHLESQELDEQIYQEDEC
sequence,measurement,setting,value
GCTCCA,binding signal,FEV,"1.22 fold enrichment (6-mer frequency, TF over GST control)"
same,binding signal,ETV5,"1.23 fold enrichment (6-mer frequency, TF over GST control)"
same,binding signal,HSF1,"1.16 fold enrichment (6-mer frequency, TF over GST control)"
same,binding signal,SPIC,"1.08 fold enrichment (6-mer frequency, TF over GST control)"
same,binding signal,ELF4,"1.22 fold enrichment (6-mer frequency, TF over GST control)"
same,binding signal,ELK4,"1.24 fold enrichment (6-mer frequency, TF over GST control)"
same,binding signal,ETV2,"1.29 fold enrichment (6-mer frequency, TF over GST control)"
same,binding signal,ELF3,"1.21 fold enrichment (6-mer frequency, TF over GST control)"
same,binding signal,CRX,"1.01 fold enrichment (6-mer frequency, TF over GST control)"
same,binding signal,ETV1,"1.12 fold enrichment (6-mer frequency, TF over GST control)"
same,binding signal,ERF,"1.26 fold enrichment (6-mer frequency, TF over GST control)"
same,binding signal,ETV3L,"1.26 fold enrichment (6-mer frequency, TF over GST control)"
same,binding signal,ETS2,"1.21 fold enrichment (6-mer frequency, TF over GST control)"
same,binding signal,SPDEF,"1.19 fold enrichment (6-mer frequency, TF over GST control)"
same,binding signal,ETV7,"1.19 fold enrichment (6-mer frequency, TF over GST control)"
same,binding signal,ELF5,"1.09 fold enrichment (6-mer frequency, TF over GST control)"
same,binding signal,ETV3,"1.14 fold enrichment (6-mer frequency, TF over GST control)"
same,binding signal,ETV6,"1.1 fold enrichment (6-mer frequency, TF over GST control)"
